{"source": "PubChem BioAssay (EPA / NIEHS)", "note": "Where “and” joins values, the source holds several entries; their conditions need not be identical. Identical values can stand only once. More than one record can exist for a structure, and the calls need not agree. Calls of active or inactive are those of the source. How the source made its calls: active means hit-call score of the fitted dose curve at least 0.9, where 1 is the maximum; inactive means score below 0.9.", "data": [{"read-out": "Interleukin-8 (IL8), CXCL8 (gene 3576)", "assay": "BSK_LPS_IL8: BioMAP Diversity Plus: LPS Assay for Interleukin-8 (IL8) Biomarker Activity (AID 2283078)", "settings": "primary human HUVEC with PBMC; actives raise or lower the signal", "in_short": "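Human umbilical vein endothelial cells co-cultured with PBMC, LPS-stimulated, exposed to compound for 24 h. IL-8 quantified by ELISA; fitted in both directions against DMSO, with SRB total-protein staining of parallel cultures for cytotoxicity.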", "values": [{"compound": "O=S(=O)(OCC(F)(F)F)C(F)(F)C(F)(F)C(F)(F)C(F)(F)F", "outcome": "inactive"}, {"compound": "C=CC(=O)OCC(F)(F)C(F)(F)C(F)(F)C(F)(F)C(F)(F)C(F)(F)C(F)(F)C(F)F", "outcome": "inactive"}, {"compound": "NS(=O)(=O)C(F)(F)C(F)(F)C(F)(F)C(F)(F)C(F)(F)C(F)(F)F", "outcome": "inactive"}, {"compound": "CC(C)CCCC(C)CCO", "note": "(configuration not stated)", "outcome": "inactive"}, {"compound": "CCN(CC)c1ccc(C=O)cc1", "outcome": "inactive"}, {"compound": "O=C=Nc1cccc2c(N=C=O)cccc12", "outcome": "inactive"}, {"compound": "C=CC(=O)OCCC(F)(F)C(F)(F)C(F)(F)C(F)(F)F", "outcome": "inactive"}, {"compound": "OCCCCC(F)(F)C(F)(F)C(F)(F)C(F)(F)F", "outcome": "inactive"}, {"compound": "O=C(O)CCC(F)(F)C(F)(F)C(F)(F)C(F)(F)C(F)(F)C(F)(F)C(F)(F)F", "outcome": "inactive"}, {"compound": "CCN(CC)c1ccc(N=Nc2ccccc2)cc1", "AC50": "20 µM (active)"}, {"compound": "O=S(=O)(Cl)C(F)(F)C(F)(F)C(F)(F)C(F)(F)C(F)(F)C(F)(F)C(F)(F)C(F)(F)F", "AC50": "30 µM (active)"}, {"compound": "O=C(Cl)C(F)(F)C(F)(F)C(F)(F)C(F)(F)C(F)(F)C(F)(F)F", "AC50": "50.3 µM (active)", "outcome": "inactive"}, {"compound": "Cc1cc(O)c(C(C)(C)C)cc1C(C)(C)C", "AC50": "9.26 µM (active)"}, {"compound": "FC(F)(F)C(F)(F)C(F)(F)CC1CO1", "note": "(configuration not stated)", "outcome": "inactive"}, {"compound": "O=C(O)C(F)(F)C(F)(F)C(F)(F)C(=O)O", "outcome": "inactive"}, {"compound": "Cc1cnccn1", "outcome": "inactive"}, {"compound": "CN(C(=O)C(F)(F)C(F)(F)C(F)(F)F)[Si](C)(C)C", "outcome": "inactive"}, {"compound": "Brc1nc2ccccc2s1", "outcome": "inactive"}, {"compound": "CCN(CC)c1ccc2c(c1)Oc1cc(N(CC)CC)ccc1C21OC(=O)c2ccccc21", "AC50": "6.55 µM (active)"}, {"compound": "NC(O)(C(F)(F)F)C(F)(F)F", "AC50": "5.33 µM (active)", "outcome": "inactive"}, {"compound": "O=C(O)C(F)(F)OC(F)(F)C(F)(F)OC(F)(F)C(F)(F)OC(F)(F)F", "AC50": "9.98 µM (active) and 20 µM (active)", "outcome": "inactive"}, {"compound": "O=C(O)C(F)(F)C(F)(F)C(F)(F)C(F)(F)C(F)(F)C(F)(F)C(F)F", "AC50": "30 µM (active)", "outcome": "inactive"}, {"compound": "NC(=O)C(F)(F)C(F)(F)C(F)(F)C(F)F", "AC50": "22.7 µM (active)", "outcome": "inactive"}, {"compound": "OC(O)C(F)(F)C(F)(F)F", "outcome": "inactive"}, {"compound": "COC(F)(C(F)F)C(F)(F)F", "note": "(configuration not stated)", "outcome": "inactive"}, {"compound": "Cc1ccc(O)c(-n2nc3ccccc3n2)c1", "outcome": "inactive"}, {"compound": "CCN=C1C=CC(=C(c2ccc(N(CC)CC)cc2)c2ccc(N(CC)CC)cc2)c2ccccc21", "AC50": "782 nM (active) and 483 nM (active)"}, {"compound": "NC(=O)C(F)(F)C(F)(F)C(F)(F)C(F)(F)C(F)(F)C(F)(F)C(F)(F)F", "outcome": "inactive"}, {"compound": "FC(F)(F)C(F)(F)C(F)(F)C(F)(F)C(F)(F)C(F)(F)C(F)(F)CCI", "outcome": "inactive"}, {"compound": "Cc1ccc(S(=O)(=O)C(I)I)cc1", "AC50": "4.27 µM (active)"}, {"compound": "OCCCC(F)(F)C(F)(F)C(F)(F)C(F)(F)C(F)(F)C(F)(F)C(F)(F)C(F)(F)F", "AC50": "45.9 µM (active) and 42.5 µM (active)"}, {"compound": "NC(=O)C(F)(F)C(F)(F)C(F)(F)C(F)(F)C(N)=O", "outcome": "inactive"}, {"compound": "O=C(O)CCC(F)(F)C(F)(F)C(F)(F)F", "outcome": "inactive"}]}, {"read-out": "not listed separately", "assay": "BSK_LPS_SRB: Viability Assessment in the BioMAP Diversity Plus: LPS Assay (AID 2283079);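 further: total protein by sulforhodamine B absorbance as a cytotoxicity measure; measured one day after compound addition; fitted in both directions against DMSO so loss or gain of signal counts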", "settings": "primary human HUVEC with PBMC", "in_short": "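Co-culture of human umbilical vein endothelial cells and PBMC, read 24 h after dosing. Total protein by 0.1% SRB staining after 10% TCA fixation, absorbance at 560 nm; bidirectional fit against DMSO.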", "values": [{"compound": "O=S(=O)(OCC(F)(F)F)C(F)(F)C(F)(F)C(F)(F)C(F)(F)F", "outcome": "inactive"}, {"compound": "C=CC(=O)OCC(F)(F)C(F)(F)C(F)(F)C(F)(F)C(F)(F)C(F)(F)C(F)(F)C(F)F", "outcome": "inactive"}, {"compound": "NS(=O)(=O)C(F)(F)C(F)(F)C(F)(F)C(F)(F)C(F)(F)C(F)(F)F", "AC50": "40.1 µM (active)", "outcome": "inactive"}, {"compound": "CC(C)CCCC(C)CCO", "note": "(configuration not stated)", "outcome": "inactive"}, {"compound": "CCN(CC)c1ccc(C=O)cc1", "outcome": "inactive"}, {"compound": "O=C=Nc1cccc2c(N=C=O)cccc12", "outcome": "inactive"}, {"compound": "C=CC(=O)OCCC(F)(F)C(F)(F)C(F)(F)C(F)(F)F", "outcome": "inactive"}, {"compound": "OCCCCC(F)(F)C(F)(F)C(F)(F)C(F)(F)F", "outcome": "inactive"}, {"compound": "O=C(O)CCC(F)(F)C(F)(F)C(F)(F)C(F)(F)C(F)(F)C(F)(F)C(F)(F)F", "outcome": "inactive"}, {"compound": "CCN(CC)c1ccc(N=Nc2ccccc2)cc1", "AC50": "29.6 µM (active)"}, {"compound": "O=S(=O)(Cl)C(F)(F)C(F)(F)C(F)(F)C(F)(F)C(F)(F)C(F)(F)C(F)(F)C(F)(F)F", "outcome": "inactive"}, {"compound": "O=C(Cl)C(F)(F)C(F)(F)C(F)(F)C(F)(F)C(F)(F)C(F)(F)F", "outcome": "inactive"}, {"compound": "Cc1cc(O)c(C(C)(C)C)cc1C(C)(C)C", "AC50": "7.74 µM (active)"}, {"compound": "FC(F)(F)C(F)(F)C(F)(F)CC1CO1", "note": "(configuration not stated)", "outcome": "inactive"}, {"compound": "O=C(O)C(F)(F)C(F)(F)C(F)(F)C(=O)O", "outcome": "inactive"}, {"compound": "Cc1cnccn1", "outcome": "inactive"}, {"compound": "CN(C(=O)C(F)(F)C(F)(F)C(F)(F)F)[Si](C)(C)C", "outcome": "inactive"}, {"compound": "Brc1nc2ccccc2s1", "outcome": "inactive"}, {"compound": "CCN(CC)c1ccc2c(c1)Oc1cc(N(CC)CC)ccc1C21OC(=O)c2ccccc21", "outcome": "inactive"}, {"compound": "NC(O)(C(F)(F)F)C(F)(F)F", "outcome": "inactive"}, {"compound": "O=C(O)C(F)(F)OC(F)(F)C(F)(F)OC(F)(F)C(F)(F)OC(F)(F)F", "outcome": "inactive"}, {"compound": "O=C(O)C(F)(F)C(F)(F)C(F)(F)C(F)(F)C(F)(F)C(F)(F)C(F)F", "outcome": "inactive"}, {"compound": "NC(=O)C(F)(F)C(F)(F)C(F)(F)C(F)F", "outcome": "inactive"}, {"compound": "OC(O)C(F)(F)C(F)(F)F", "outcome": "inactive"}, {"compound": "COC(F)(C(F)F)C(F)(F)F", "note": "(configuration not stated)", "outcome": "inactive"}, {"compound": "Cc1ccc(O)c(-n2nc3ccccc3n2)c1", "outcome": "inactive"}, {"compound": "CCN=C1C=CC(=C(c2ccc(N(CC)CC)cc2)c2ccc(N(CC)CC)cc2)c2ccccc21", "AC50": "2.39 µM (active) and 2.33 µM (active)"}, {"compound": "NC(=O)C(F)(F)C(F)(F)C(F)(F)C(F)(F)C(F)(F)C(F)(F)C(F)(F)F", "outcome": "inactive"}, {"compound": "FC(F)(F)C(F)(F)C(F)(F)C(F)(F)C(F)(F)C(F)(F)C(F)(F)CCI", "outcome": "inactive"}, {"compound": "Cc1ccc(S(=O)(=O)C(I)I)cc1", "AC50": "5.31 µM (active)"}, {"compound": "OCCCC(F)(F)C(F)(F)C(F)(F)C(F)(F)C(F)(F)C(F)(F)C(F)(F)C(F)(F)F", "AC50": "41.5 µM (active) and 45.7 µM (active)"}, {"compound": "NC(=O)C(F)(F)C(F)(F)C(F)(F)C(F)(F)C(N)=O", "outcome": "inactive"}, {"compound": "O=C(O)CCC(F)(F)C(F)(F)C(F)(F)F", "outcome": "inactive"}]}]}
